{"source": "PubChem BioAssay (NCATS)", "note": "Records with an inconclusive call do not appear. A number with no mark means an inactive call. Active and inactive are the calls of the source. Calls follow the shape of the dose curve; as a rule, active = well fitted curve in the direction sought with a large enough effect; inconclusive = small, poorly fitted or top-dose-only effect, or another doubt; inactive = no such curve, though single readings can be large; an effect the other way counts as inactive or inconclusive. % is scaled to controls: 0 for no effect and ±100 for the full control effect.", "data": [{"biological_target": "ATP-dependent 6-phosphofructokinase (Trypanosoma brucei brucei) (UniProt O15648)", "sequence (O15648 whole entry, looked up)": "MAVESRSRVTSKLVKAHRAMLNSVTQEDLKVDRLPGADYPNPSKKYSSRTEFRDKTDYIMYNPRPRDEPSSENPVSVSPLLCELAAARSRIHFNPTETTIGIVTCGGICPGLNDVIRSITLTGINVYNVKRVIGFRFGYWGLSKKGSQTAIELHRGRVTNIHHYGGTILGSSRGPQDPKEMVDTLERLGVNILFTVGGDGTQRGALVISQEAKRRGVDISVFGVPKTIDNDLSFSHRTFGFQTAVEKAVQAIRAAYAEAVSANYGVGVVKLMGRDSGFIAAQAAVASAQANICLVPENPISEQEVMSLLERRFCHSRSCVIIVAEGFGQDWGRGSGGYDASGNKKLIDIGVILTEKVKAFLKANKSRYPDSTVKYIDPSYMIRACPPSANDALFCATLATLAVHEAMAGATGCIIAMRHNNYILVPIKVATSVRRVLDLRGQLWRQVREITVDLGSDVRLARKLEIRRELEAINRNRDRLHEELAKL", "assay": "qHTS Assay to Find Inhibitors of T. brucei phosphofructokinase: hit validation (AID 492961);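 also: luminescence reports ADP formed as PFK phosphorylates fructose-6-phosphate with ATP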", "settings": "T. brucei PFK, ADP-Glo luminescence; series mostly up to 51.4 µM; activity change, negative = inhibition: at the top concentration", "outline": "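Compounds titrated; %activity normalized to 0x and 1x enzyme controls, curve-fitted. Readout: ADP-Glo luminescence after 45 min room-temperature reaction of 1.25 nM PFK, 0.1 mM ATP, 0.5 mM F6P, pH 8.0.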", "values": [{"smiles": "CCC(C(=O)OCCOCCN(CC)CC)c1ccccc1", "note": "(stereo unspecified)", "activity change, negative = inhibition": "-10.8%"}, {"smiles": "CC(C)(Cc1c[nH]c2ccccc12)NCC(O)COc1ccccc1C#N", "note": "(stereo unspecified)", "activity change, negative = inhibition": "-1.64%"}, {"smiles": "N=C(N)N1CCc2ccccc2C1", "activity change, negative = inhibition": "-5.37%"}, {"smiles": "CN1CCC[C@@H]1CCO[C@](C)(c1ccccc1)c1ccc(Cl)cc1", "activity change, negative = inhibition": "4.52%"}, {"smiles": "CCN(CC)CCNC(=O)COc1ccc(OC)cc1", "activity change, negative = inhibition": "1.63%"}, {"smiles": "CCCc1ncc(C[n+]2ccccc2C)c(N)n1", "activity change, negative = inhibition": "-4.15% [at 24.3 µM]"}, {"smiles": "CCCCc1cc2ccccc2c(OCCN(C)C)n1", "activity change, negative = inhibition": "13.1% [at 24.3 µM]"}, {"smiles": "O=C(Nc1cccc(C2=NCCN2)c1)Nc1cccc(C2=NCCN2)c1", "activity change, negative = inhibition": "-6.35%"}, {"smiles": "CC(=O)OCC(=O)[C@H]1CC[C@H]2[C@@H]3CCC4=CC(=O)CC[C@]4(C)[C@H]3CC[C@]12C", "activity change, negative = inhibition": "0.512%"}, {"smiles": "CN1CCN(C2=Nc3cc(F)ccc3Cc3ccccc32)CC1", "activity change, negative = inhibition": "1.53%"}, {"smiles": "FC(F)(F)C(F)(F)C(F)(F)C(F)(F)C(F)(F)C(F)(F)C(F)(F)C(F)(F)Br", "activity change, negative = inhibition": "0.148%"}]}, {"biological_target": "Ubiquitin carboxyl-terminal hydrolase 1 (Homo sapiens) (UniProt O94782)", "sequence (O94782 whole entry, looked up)": "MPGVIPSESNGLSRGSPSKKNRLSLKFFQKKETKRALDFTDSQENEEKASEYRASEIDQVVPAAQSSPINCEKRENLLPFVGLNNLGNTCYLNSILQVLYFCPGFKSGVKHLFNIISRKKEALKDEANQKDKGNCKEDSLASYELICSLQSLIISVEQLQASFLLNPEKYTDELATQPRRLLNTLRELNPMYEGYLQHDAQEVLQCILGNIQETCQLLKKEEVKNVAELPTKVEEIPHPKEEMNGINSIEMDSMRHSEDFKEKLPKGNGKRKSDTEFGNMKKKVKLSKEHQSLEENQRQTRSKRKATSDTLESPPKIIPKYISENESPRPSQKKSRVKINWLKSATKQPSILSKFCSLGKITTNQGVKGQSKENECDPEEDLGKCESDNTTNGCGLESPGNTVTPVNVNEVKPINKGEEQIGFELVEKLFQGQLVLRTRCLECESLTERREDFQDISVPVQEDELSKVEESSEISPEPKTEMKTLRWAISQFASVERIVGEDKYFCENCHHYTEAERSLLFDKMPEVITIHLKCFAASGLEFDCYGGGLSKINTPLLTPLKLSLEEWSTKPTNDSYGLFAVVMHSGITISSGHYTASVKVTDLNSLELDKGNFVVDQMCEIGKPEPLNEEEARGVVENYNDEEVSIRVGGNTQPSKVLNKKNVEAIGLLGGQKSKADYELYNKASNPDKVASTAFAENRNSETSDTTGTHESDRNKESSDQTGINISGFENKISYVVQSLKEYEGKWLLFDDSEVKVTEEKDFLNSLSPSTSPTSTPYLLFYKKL", "assay": "Inhibitors of USP1/UAF1: Pilot qHTS (AID 504865); also: nearly all actives have a fitted effect of over 35% in size; also: potency is read from the fitted curve at half-maximal effect;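 as to activity change, negative = inhibition: rhodamine fluorescence freed from ubiquitin-rhodamine substrate followed over time; top concentration of the series differs between compounds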", "settings": "purified USP1/UAF1, Ub-rhodamine cleavage fluorescence; series mostly up to 114 µM; activity change, negative = inhibition: at the top concentration", "outline": "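1nM USP1/UAF1 + cpd, 15 min RT; start w/ Ub-Rho 150nM final; kinetic FL 480/540 nm, 6 reads q60 s. Buffer 50mM HEPES pH 7.8, 0.5mM EDTA, 1mM TCEP, 0.01% Tween-20, 0.1 mg/ml BSA.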", "values": [{"smiles": "C[N+]12CCC(CC1)C(OC(=O)C(O)(c1ccccc1)c1ccccc1)C2", "note": "(stereo unspecified)", "activity change, negative = inhibition": "-8.1%"}, {"smiles": "CCC(C(=O)OCCOCCN(CC)CC)c1ccccc1", "note": "(stereo unspecified)", "activity change, negative = inhibition": "-8.22%"}, {"smiles": "COc1ccc(C(Cl)=C(c2ccc(OC)cc2)c2ccc(OC)cc2)cc1", "activity change, negative = inhibition": "-8.04% [at 54.9 µM]"}, {"smiles": "CC(C)(Cc1c[nH]c2ccccc12)NCC(O)COc1ccccc1C#N", "note": "(stereo unspecified)", "activity change, negative = inhibition": "-9.2%"}, {"smiles": "O=C(O)CCc1nc2ccccc2[nH]1", "activity change, negative = inhibition": "-6.28%"}, {"smiles": "O=C(O)CCNC(=O)c1ccccc1", "activity change, negative = inhibition": "-3.43%"}, {"smiles": "CCN(CC)CCOC(=O)C(Cc1cccc2ccccc12)CC1CCCO1", "note": "(stereo unspecified)", "activity change, negative = inhibition": "4.17%"}, {"smiles": "CCCCC(CC)CN1CN(CC(CC)CCCC)CC(C)(N)C1", "note": "(stereo unspecified)", "activity change, negative = inhibition": "-7.74%"}, {"smiles": "O=C(O)C1(C(=O)O)CCC1.[NH2-].[NH2-].[Pt+2]", "activity change, negative = inhibition": "-7.49%"}, {"smiles": "N=C(N)N1CCc2ccccc2C1", "activity change, negative = inhibition": "-14.7% [at 54.9 µM]"}, {"smiles": "CN1CCC[C@@H]1CCO[C@](C)(c1ccccc1)c1ccc(Cl)cc1", "activity change, negative = inhibition": "-13% [at 54.9 µM]"}, {"smiles": "CCN(CC)CCNC(=O)COc1ccc(OC)cc1", "Potency": "inactive"}, {"smiles": "CC(C(=O)O)c1cccc(Oc2ccccc2)c1", "note": "(stereo unspecified)", "activity change, negative = inhibition": "-8.95%"}, {"smiles": "CC[N+](C)(CC)CCOC(=O)C(O)(c1ccccc1)C1CCCCC1", "note": "(stereo unspecified)", "activity change, negative = inhibition": "-6.5%"}, {"smiles": "CC(C)Cn1cnc2c1c(=O)n(C)c(=O)n2C", "activity change, negative = inhibition": "2.18%"}, {"smiles": "CO[C@]12C[C@@H](COC(=O)c3cncc(Br)c3)CN(C)[C@@H]1Cc1cn(C)c3cccc2c13", "activity change, negative = inhibition": "-1.76%"}, {"smiles": "CCCc1ncc(C[n+]2ccccc2C)c(N)n1", "activity change, negative = inhibition": "5.79% [at 54.9 µM]"}, {"smiles": "CCOc1ccc(NC(C)=O)cc1", "Potency": "inactive"}, {"smiles": "CCNC(=O)NCc1cccc(Cl)c1", "activity change, negative = inhibition": "-7.13%"}, {"smiles": "OC(C#CCN1CCCC1)(c1ccccc1)c1ccccc1", "activity change, negative = inhibition": "-4.67%"}, {"smiles": "CCN(CC)CCNC(=O)c1cc(Br)c(N)cc1OC", "activity change, negative = inhibition": "-7.02%"}, {"smiles": "CCCN(CCC)S(=O)(=O)c1ccc(C(=O)O)cc1", "activity change, negative = inhibition": "-5.18%"}, {"smiles": "CCCCc1cc2ccccc2c(OCCN(C)C)n1", "activity change, negative = inhibition": "2.07% [at 54.9 µM]"}, {"smiles": "Cc1c(-c2ccccc2)oc2c(C(=O)OCCN3CCCCC3)cccc2c1=O", "activity change, negative = inhibition": "3.67% [at 54.9 µM]"}, {"smiles": "CCN(CC)CCNc1ccc(CO)c2sc3ccccc3c(=O)c12", "activity change, negative = inhibition": "-4.24% [at 54.9 µM]"}, {"smiles": "Nc1nc(-c2ccccc2)c(Br)c(=O)[nH]1", "activity change, negative = inhibition": "-4.01%"}, {"smiles": "O=C(Nc1cccc(C2=NCCN2)c1)Nc1cccc(C2=NCCN2)c1", "activity change, negative = inhibition": "-11%"}, {"smiles": "CC(=O)OCC(=O)[C@H]1CC[C@H]2[C@@H]3CCC4=CC(=O)CC[C@]4(C)[C@H]3CC[C@]12C", "activity change, negative = inhibition": "-3.73%"}, {"smiles": "COc1ccc(C(=O)c2ccccc2)c(O)c1", "activity change, negative = inhibition": "10% [at 54.9 µM]"}, {"smiles": "CN(C)CCOC(=O)C(c1ccccc1)C1(O)CCCC1", "note": "(stereo unspecified)", "activity change, negative = inhibition": "-6.25%"}, {"smiles": "CCC(Cc1c(I)cc(I)c(N)c1I)C(=O)O", "note": "(stereo unspecified)", "activity change, negative = inhibition": "-8.52%"}, {"smiles": "CN1CCN(C2=Nc3cc(F)ccc3Cc3ccccc32)CC1", "activity change, negative = inhibition": "-9.72%"}, {"smiles": "FC(F)(F)C(F)(F)C(F)(F)C(F)(F)C(F)(F)C(F)(F)C(F)(F)C(F)(F)Br", "activity change, negative = inhibition": "-1.32%"}, {"smiles": "O=C1C(CCS(=O)c2ccccc2)C(=O)N(c2ccccc2)N1c1ccccc1", "note": "(stereo unspecified)", "activity change, negative = inhibition": "-3.73% [at 54.9 µM]"}, {"smiles": "CCN1/C(=C/C=C/c2sc3ccccc3[n+]2CC)Sc2ccccc21", "Potency": "44.7 µM (active)"}]}]}
